# Assay results: PubChem BioAssay AID720568 (Broad Institute, 2013)
# Entries with a potency or affinity are not part of this list. Active and inactive are the calls of the source. How the calls were made is not given here.
# Assay: HepG2 cell cytotoxicity, dose response, cytotoxicity control, dry powder samples (AID 720568)
# Conditions: plate reader; series mostly up to 15 µM
row,Compound,outcome
1,COc1ccc(NC(=O)C(=O)c2cn(CC(=O)N3CCCC3)c3ccccc23)cc1,inactive
2,CC(=O)c1cccc(NC(=O)CSc2ncc(C(=O)Nc3ccccc3)c(=O)n2C)c1,inactive
3,CCOc1ccc(NC(=O)c2cc(OC)nc3ccccc23)cc1,inactive
4,Cc1ccc(C(=O)c2cc([N+](=O)[O-])ccc2N2CCOCC2)cc1C,inactive
5,CC(=O)N1CCC(=O)c2cc3ccccc3cc21,inactive
6,Cc1cc(C)nc(/N=C(\N)Nc2ccc(OCc3ccccc3)cc2)n1,inactive
7,Cc1ccc(CCC(=O)Nc2ncc(Cc3cc(Cl)ccc3Cl)s2)o1,inactive
8,CCC1=Nc2cc(C(=O)NCCCOC)ccc2Sc2ccccc21,inactive
9,COC(=O)c1cn(C(=O)c2ccc(OC)cc2)c2ccccc12,inactive
10,CCN(CC)CCC(=O)Nc1cccc2c1C(=O)c1ccccc1C2=O,inactive
11,CCCCOc1ccccc1C1CC(=O)NC2=C1C(=O)CCC2 (stereo not drawn),inactive
12,COc1ccccc1-c1nnc(SCc2ccccc2)o1,inactive
13,Cc1cc(C)cc(C(=O)N2CC(=O)Nc3ccccc32)c1,inactive
14,O=C(Cc1ccccc1)c1nnc(-c2ccccc2)o1,inactive
15,COc1cccc(N2CCN(C(=O)c3ccc(CS(=O)c4ccc(C)cc4)o3)CC2)c1 (stereo not drawn),inactive
16,COc1cc(Nc2c3c(nc4ccccc24)CCCC3)cc(OC)c1OC,inactive
17,COc1ccc2c(COC(=O)c3cccc(S(=O)(=O)NCC(C)C)c3)cc(=O)oc2c1,inactive
18,Cc1ccc(/C=N/NC(=O)C2COc3ccccc3O2)s1 (stereo not drawn),inactive
19,CCCOC(=O)c1[nH]c2c(c1C)C(=O)CC(c1cccs1)C2 (stereo not drawn),inactive

row,Compound,outcome
1,COc1ccccc1OCC(=O)NNC(=O)c1ccoc1C,inactive
2,Cc1cc(NC(=O)CSc2nc(-c3ccco3)cc(C(F)(F)F)n2)no1,inactive
3,CCOC(=O)c1ccc(Oc2cc(C)nc(SC)n2)cc1,inactive
4,COc1ccc(-c2nnc(SCc3ccccc3)o2)cc1,inactive
5,Cc1ccc(Oc2ccc(S(=O)(=O)N3CCOCC3)cc2C(N)=O)c(-n2nc3ccccc3n2)c1,inactive
6,COc1ccccc1CSc1nnc(-c2ccccc2)o1,inactive
7,O=C(N/N=C/c1ccc(Cl)cc1)c1sccc1OCc1ccc(F)cc1,inactive
8,Brc1ccc(CSc2nnc(-c3ccccc3)o2)cc1,inactive
9,Cc1[nH][nH]c(=O)c1C(c1ccc(-c2ccc(Cl)c(Cl)c2)o1)c1c(C)[nH][nH]c1=O,inactive
10,CCN(CC)CCCNc1nc2cc(OC)c(OC)cc2c2nc(-c3ccccc3)nn12,inactive
11,Cc1cnc(NC(=O)c2cc(S(=O)(=O)N(C)C)ccc2N2CCCC2)s1,inactive
12,CCOc1ccc(S(=O)(=O)NCc2ccccn2)cc1NC(=O)c1ccccc1F,inactive
13,Cc1cc(=O)[nH]c(N/N=C/c2cc(C)n(CC(F)(F)F)c2C)n1,inactive
14,Cc1cccc(C)c1OCCNC(=O)C(=O)NCc1ccco1,inactive
15,CCOC(=O)COc1cccc2c(=O)n(CC(=O)NCc3ccccc3)ccc12,inactive
16,COc1cc(-c2nnc(SCC3(c4ccc(Br)cc4)OCCO3)o2)cc(OC)c1OC,inactive
17,CCn1c2ccccc2c2cc(NC(=O)c3cc(OC)c(OC)c(OC)c3)ccc21,inactive
18,C/C(=N\NC(=O)c1c([N+](=O)[O-])c(C)nn1C)c1ccc(NC(=O)C2CCCC2)cc1,inactive
19,CCCNS(=O)(=O)c1cccc(C(=O)OCc2cc(=O)oc3cc(OC)ccc23)c1,inactive
